Compounds with a hit are over-represented: about 3.5% of the library has one in this group of screens.
ANO1 activ: activates or potentiates the mouse TMEM16A chloride channel; Q8BHY3; 0.3% of 340,000 active; HEK293 TMEM16A/YFP-H148Q/I152L, iodide quench fluorescence; active compounds read low; B-score at 10 µM;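 active = fluorescence-ratio B-score plate-corrected deviation score at least 3 library SD below zero, with starting fluorescence score within 5 deviations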;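 also: channel opened by trigger with iodide after compound preincubation; score built on the fluorescence ratio of max minus min over baseline; more negative score means more quench and so TMEM16A activation or potentiation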
TMEM16A inh: mouse TMEM16A channel inhibition, primary screen; Q8BHY3; HEK293 TMEM16A/YFP iodide influx fluorescence, ionomycin; normalized B-score (activity score, 25-100; higher = stronger inhibition) at 10 µM; 1.2% of 310,000 active; AID 588511;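 active = ratio plate-corrected score three or more library SD toward inhibition, starting fluorescence score within five deviations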;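 also: score derived from kinetic fluorescence span divided by baseline fluorescence per well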
Kir21 block: Kir2.1 (mouse) channel inhibition; HEK293-Kir2.1, FluxOR thallium flux fluorescence; active compounds read low; 0.85% of 310,000 active; B-score at 10 µM; AID 1672; P35561;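 active = fluorescence ratio B-score at or below minus 3 SD of library scores, with starting-brightness B-score within 2 SD, cut at about -4.2 in these data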;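 also: channel flux triggered by added potassium and thallium sulfate stimulus; B-score of peak minus minimum fluorescence over baseline after thallium stimulus; more negative B-score means stronger Kir2.1 block with less thallium influx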
KCNK9 inh: blocks the human KCNK9 two-pore domain potassium channel; AID 488922; 1.2% of 310,000 active; Q9NPC2; B-score at 10 µM; HEK293 KCNK9, FluxOR thallium flux fluorescence; active compounds read low;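 active = ratio B-score over 3 SD below the library mean, with starting fluorescence within 5 SD of its mean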;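 also: negative B-score means less thallium flux so channel inhibition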
Target sequence (Q9NPC2 whole entry, looked up, the tested form may be a part): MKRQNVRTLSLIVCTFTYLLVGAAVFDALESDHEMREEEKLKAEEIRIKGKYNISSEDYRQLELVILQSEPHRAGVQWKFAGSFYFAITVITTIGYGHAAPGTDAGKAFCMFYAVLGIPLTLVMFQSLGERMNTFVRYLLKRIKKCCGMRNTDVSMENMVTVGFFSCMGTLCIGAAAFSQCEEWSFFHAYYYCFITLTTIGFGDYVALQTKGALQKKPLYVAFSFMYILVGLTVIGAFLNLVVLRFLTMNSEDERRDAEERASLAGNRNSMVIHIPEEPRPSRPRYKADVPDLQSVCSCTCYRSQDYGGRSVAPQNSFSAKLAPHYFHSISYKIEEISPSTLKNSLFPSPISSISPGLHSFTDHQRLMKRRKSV
KCNK3 block: human KCNK3 channel inhibition, primary screen; O14649; CHO-KCNK3 thallium flux, FluxOR fluorescence; active compounds read low; B-score at 10 µM; 0.84% of 340,000 active;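 active = B-score under library mean minus 4 SD, starting fluorescence ratio at most library mean plus 5 SD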;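 also: more negative B-score means stronger inhibition of thallium flux through KCNK3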
KCNK9 block conf: confirmation of human KCNK9 potassium channel inhibitors. shares compounds with KCNK9 inh. HEK293 KCNK9 cells, FluxOR thallium flux fluorescence. inhibition, % at 10 µM. 43% of 4,900 active. AID 492992;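 active = thallium signal inhibited by more than 5 SD of the compound-free buffer control wells, on both duplicate plates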
Kir21 sel: mouse Kir2.1 off-target activity of KCNK9 modulators. 4% of 4,900 active. Kir2.1 cells, FluxOR thallium flux fluorescence. shares compounds with KCNK9 inh. inhibition, % at 10 µM;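 active = thallium signal drop more than 5 SD beyond the mean of the no-compound control wells, seen in both duplicate plates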;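 also: signal is fluorescence rise after thallium addition divided by baseline fluorescence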
HEK293 Tl ctr: non-induced cell nonspecific activity of KCNK9 modulators; shares compounds with KCNK9 inh; non-induced KCNK9-HEK293, FluxOR thallium flux; inhibition, % at 10 µM; 40% of 4,900 active;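 active = thallium signal drop beyond 5 SD of the untreated control mean, on both duplicate plates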
Large screens that a line does not name were inactive (follow-up assays come after a bar, where shown).

CCc1cccc2c1NC(=O)C2(O)CC(=O)c1cccs1 (configuration not stated)	none
CC(C)N(C(C)C)S(=O)(=O)c1ccc(N2CCc3ccccc3C2)nc1	none | KCNK9 block conf inactive | Kir21 sel inactive | HEK293 Tl ctr inactive
CCN1CC(CN(C)Cc2nc(Cc3ccccc3)no2)CC1=O (configuration not stated)	none
O=C(Nc1cccc(-c2nc3ncccc3o2)c1)c1ccccc1	none
CN(Cc1ccccc1)c1ncnc2c1cnn2-c1ccccc1	none
CCn1cc(C2=NC(C(C)C)CO2)c2ccccc21 (configuration not stated)	none | KCNK9 block conf inactive | Kir21 sel inactive | HEK293 Tl ctr inactive
Cc1cccc(Nc2nc(NCc3ccco3)c3ccccc3n2)c1	TMEM16A inh 25, Kir21 block -14, KCNK9 inh -8.1 | KCNK9 block conf 49% | Kir21 sel 86% | HEK293 Tl ctr inactive
Cn1cnc2c1c(=O)n(Cc1cccc(F)c1)c(=O)n2C	none
CC(C)N(C(=O)CSc1nnc(-c2ccc3c(c2)OCO3)n1C)C(C)C	none
COc1cc(NC(=O)C2CCCN(S(=O)(=O)c3cccc4nsnc34)C2)cc(OC)c1 (configuration not stated)	none | KCNK9 block conf inactive | Kir21 sel inactive | HEK293 Tl ctr inactive
Cc1cccc(-n2c(=S)[nH]c3sc4c(c3c2=O)CCc2ccccc2-4)c1	none (no result: TMEM16A inh) | KCNK9 block conf inactive | Kir21 sel inactive | HEK293 Tl ctr inactive
COc1ccccc1-c1nc(C#N)c(N2CCN(c3cccc(Cl)c3)CC2)o1	KCNK9 inh -8.6 | KCNK9 block conf 48% | Kir21 sel inactive | HEK293 Tl ctr inactive
O=S(=O)(Cc1ccccc1)Cc1cnc(Cl)s1	none
CSc1ccccc1-c1nnc(-c2ccccc2)o1	none
O=C(C1Cc2ccccc2CN1C(=O)c1ccccc1)N1CCN(c2ccccc2)CC1 (configuration not stated)	none
CC(=O)Nc1ccc(N2C(=O)CSC2c2cccc(Br)c2)cc1 (configuration not stated)	none
CC(C)c1ccc(NC(=O)CSc2nc3ccccc3nc2N2CCCC2)cc1	none
C[C@H]1[C@H](C)CC[C@]2(C)CC[C@]3(C)C(=CC[C@@H]4[C@@]5(C)CC[C@@H](O)[C@](C)(C(=O)O)[C@@H]5CC[C@]43C)[C@H]12	none (no result: ANO1 activ, KCNK3 block)
Cc1ccc(Cl)c(OCCN2CCc3ccccc3C2)c1	none | KCNK9 block conf inactive | Kir21 sel inactive | HEK293 Tl ctr inactive
Cc1ccc(CNc2ccc([N+](=O)[O-])cc2C(N)=O)cc1	none (no result: Kir21 block, KCNK9 inh)
CCOc1ccccc1NC(=O)c1nc(-c2ccccc2)oc1C	KCNK9 inh -12 | KCNK9 block conf inactive | Kir21 sel inactive | HEK293 Tl ctr 25%
O=C(Nc1ccc(Cl)c(S(=O)(=O)N2CCCCC2)c1)c1ccco1	none (no result: TMEM16A inh, Kir21 block, KCNK9 inh)
COC(=O)c1cc(=O)n(CCc2ccccc2)c(=Nc2ccc(F)cc2)s1	KCNK9 inh -10 | KCNK9 block conf 35% | Kir21 sel inactive | HEK293 Tl ctr 34%
CCOC(=O)c1c(NC(=O)CSc2nnc(C)s2)sc2c1CCC(C)C2 (configuration not stated)	KCNK9 inh -9.8 | KCNK9 block conf inactive | Kir21 sel inactive | HEK293 Tl ctr 52%
Cc1ccc(S(=O)(=O)Nc2cc(-c3ccccc3)nn2C)cc1Cl	none
Cc1ccc(C)c(CSc2nnc(-c3cccs3)n2Cc2ccco2)c1	Kir21 block -5, KCNK9 inh -12 | KCNK9 block conf 36% | Kir21 sel 61% | HEK293 Tl ctr 42%
COc1ccc(CN2CCN(C(c3ccc(F)cc3)c3ccc(F)cc3)CC2)c(OC)c1OC	none | KCNK9 block conf inactive | Kir21 sel inactive | HEK293 Tl ctr inactive
c1ccc(-c2csc3ncnc(N4CCc5ccccc5C4)c23)cc1	Kir21 block -8.5, KCNK9 inh -11 | KCNK9 block conf 55% | Kir21 sel inactive | HEK293 Tl ctr 38%
COc1ccc(C(=O)Nn2c(SCc3ccc([N+](=O)[O-])cc3)nc3ccccc3c2=O)cc1	KCNK9 inh -11 | KCNK9 block conf 56% | Kir21 sel inactive | HEK293 Tl ctr 32%
COc1ccccc1NS(=O)(=O)c1cc(C(=O)N2CC(C)CC(C)C2)ccc1C (configuration not stated)	none
CCOc1cc(/C=C2/C(=O)ON=C2C)cc(Br)c1O	none
Cc1c(C(=O)NCCCN2CCOCC2)oc2ccc(S(=O)(=O)N3CCOCC3)cc12	none
CN1CCN(S(=O)(=O)c2ccc3c(c2)CC(=O)N3C)CC1	KCNK9 inh -10 | KCNK9 block conf 35% | Kir21 sel inactive | HEK293 Tl ctr inactive
CCc1ccccc1NC(=O)CN(c1ccc(OC)cc1OC)S(=O)(=O)c1ccccc1	none
Cc1ccc(NC(=O)CSc2nc3ccccc3nc2N2CCCC2)cc1	none | KCNK9 block conf inactive | Kir21 sel inactive | HEK293 Tl ctr inactive
O=C(CC1SC(=Nc2ccccc2)N(CCCO)C1=O)Nc1ccc(Cl)cc1 (configuration not stated)	none | KCNK9 block conf inactive | Kir21 sel inactive | HEK293 Tl ctr inactive
O=C(O)c1ccccc1-c1ccccc1C(=O)Nc1ccc(-c2nc3cc(Cl)ccc3o2)cc1	none | KCNK9 block conf inactive | Kir21 sel inactive | HEK293 Tl ctr inactive
COc1ccc(CCNc2nc(-c3cccnc3)cs2)cc1OC	none
Cc1cccc(CN2C(=O)[C@@H]3Cc4c([nH]c5ccccc45)C(C)(C)N3C2=O)c1	none | KCNK9 block conf inactive | Kir21 sel inactive | HEK293 Tl ctr inactive
COc1cc(CNC2CCCCCCC2)cc(Cl)c1OC	none
CCOC(=O)C1=C(C)NC(=O)NC1c1ccc(OCC(N)=O)cc1 (configuration not stated)	none
Cc1cc2ccccn2c1C(=O)c1ccccc1Br	KCNK9 inh -8.3 | KCNK9 block conf inactive | Kir21 sel inactive | HEK293 Tl ctr inactive
O=C(CCSc1ccc(Cl)cc1)N1CCCCCC1	none | KCNK9 block conf inactive | Kir21 sel inactive | HEK293 Tl ctr inactive
COc1cc(CN2CCN(c3cc(C)ccc3C)CC2)cc([N+](=O)[O-])c1O	none (no result: ANO1 activ, KCNK3 block) | KCNK9 block conf inactive | Kir21 sel inactive | HEK293 Tl ctr inactive
Cc1ccccc1C(=O)NC1CCN(Cc2nnnn2C2CCCC2)CC1	none
COc1cc(OC)nc(Oc2ccccc2C(=O)Oc2ccc(F)cc2Cl)n1	KCNK9 inh -9.1 | KCNK9 block conf 59% | Kir21 sel inactive | HEK293 Tl ctr 39%
